D1 ag: human D1 receptor agonism. P21728. HEK293 T-REx D1 cells, calcium flux, agonist mode. AID 504660. activation, % at 2 µM. 360,000 compounds, 1% hits; note: 0% is about no effect
Target sequence (P21728 whole entry, looked up): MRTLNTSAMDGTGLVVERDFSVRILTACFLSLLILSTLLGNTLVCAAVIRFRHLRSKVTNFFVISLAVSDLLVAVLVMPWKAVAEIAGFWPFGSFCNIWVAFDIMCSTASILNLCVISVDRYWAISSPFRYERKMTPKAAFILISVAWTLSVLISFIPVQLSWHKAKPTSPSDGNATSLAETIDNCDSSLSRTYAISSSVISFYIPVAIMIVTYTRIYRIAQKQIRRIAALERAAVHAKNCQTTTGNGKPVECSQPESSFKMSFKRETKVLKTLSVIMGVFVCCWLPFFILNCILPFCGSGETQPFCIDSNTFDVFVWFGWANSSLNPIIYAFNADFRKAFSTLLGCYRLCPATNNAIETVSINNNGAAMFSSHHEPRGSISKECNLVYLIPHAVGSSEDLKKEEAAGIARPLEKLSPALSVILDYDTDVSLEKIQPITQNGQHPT
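Tetracycline-induced HEK293 TREx D1 cells, force-coupled to calcium signalling, were dye-loaded with a no-wash calcium kit. Compound was pin-added after a 10 s baseline. Fluorescence was read kinetically at 1 cycle/s for 180 s, with calcium rises flagged as agonism.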
D1 antag: antagonists of human D1 dopamine receptor | 360,000 compounds, 3.2% hits | activity change, negative = inhibition, % at 10 µM | AID 504652 | HEK293 TREx D1 cells, calcium flux, dopamine EC80; hits give low values; in the data active = activity change below about -30%; note: % is set by controls: 0 for no effect and ±100 for the full control effect
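Allosteric or orthosteric antagonism assessed as attenuation of the calcium response to EC80 dopamine, added 180 s after compound, in induced HEK293 Trex D1 cells loaded with no-wash calcium dye.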
TRHR ag: TRH receptor (human) agonism; AID 493084; TRHR cells, calcium flux fluo-8, FDSS agonist mode; activation, % at 2 µM; 360,000 compounds, 0.18% hits; note: 0% is about no effect
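Steps: seed TRHR cells overnight; add fluo-8 no-wash Ca dye, RT 30 min–1.5 h; record 10 s baseline; pin-transfer compounds; monitor fluorescence 1 cycle/s for the agonist window. Calcium increases flag candidate agonists.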
TRHR enhancer: allosterically enhances the human TRH receptor | enhancement, % at 2 µM | TRHR cells, fluo-8 calcium fluorescence, EC20 TRH enhancement | 360,000 compounds, 0.66% hits | P34981; in the data active = enhancement above about 30%; note: 0% is about no effect
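TRHR-expressing cells loaded with fluo-8 calcium dye were read kinetically (ex 480/em 530) during compound addition, then stimulated with an EC20 of TRH (10 nM final). Enhancement of the Gq-mediated intracellular calcium response was scored.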
D1 potentiator: human D1 dopamine receptor positive modulation. P21728. HEK293 TREx D1 cells, calcium flux, dopamine EC20 potentiation. potentiation, % at 10 µM. 360,000 compounds, 0.036% hits. AID 504651; in the data active = potentiation above about 30%; note: 0% is about no effect
* = called active by the depositor; . = no result shown. Most compounds without a hit are left out; they make up all but 4.6% or so of the library. Cut-off read from the data, not from the text of the source, unless noted: active = activation above about 30%; inactive = the rest.

SMILES	D1 ag	D1 antag	TRHR ag	TRHR enhancer	D1 potentiator
COc1cccc2cc(C(=O)N(C)C3CCN(C)CC3)c(=O)oc12	1	-39*	1	5	-10
CC(C)CCn1c(=O)c2sccc2n2c(CCCC(=O)NC(C)C)nnc12	0	-1	-1	11	-5
CCN(Cc1ccccc1)S(=O)(=O)c1ccc(-c2coc(C)n2)cc1	6	-15	0	1	-4
CCc1nn(CC(=O)NCCN2CCN(C)CC2)c(=O)c2cc3occc3n12	3	-14	-1	3	3
COc1ccc(N2C(=O)c3cccc4cccc(c34)C2=O)cc1	1	8	0	-2	-4
COc1cc(CCC(C)NCc2ccccc2)ccc1O (stereo not drawn)	5	-1	1	1	-3
C#CCOCCOCCOCCNc1nc(N2CCN(C(=O)CCCCCCCCCCNC(=O)[C@H](CCCCN)n3cc(CCO)nn3)CC2)nc(N2CCN(C(=O)CCCCCCCCCCNC(=O)[C@H](CCCCN)n3cc(C[C@@H](C)CC)nn3)CC2)n1	70*	30	1	-4	13
O=[N+]([O-])c1ccc(/C=N/Nc2ccc3ccccc3c2)o1	40*	11	6	-4	-2
CCn1c2ccccc2c2n[nH]c(=S)nc21	1	1	0	-6	-3
CCOc1ccc(C(=O)Nc2ccc3oc(-c4cccc5ccccc45)nc3c2)cc1	4	-17	1	-3	-1
NCCCCCc1nnc(SCc2ccc(F)cc2)o1	0	3	1	0	-5
Oc1ccc(Br)cc1-c1nc2cnccn2c1NC1CCCC1	1	-27	-1	-4	-5
CC(C)Oc1ccc(CNC(=O)C2CCN(C(=O)N3CCOc4ccc(Cl)cc43)CC2)cc1	3	6	0	-9	-2
Cc1ccccc1OCC(=O)NNC(=O)Cc1ccc(S(=O)(=O)N2CCOCC2)s1	-1	-38*	0	-1	-5
O=C(CN1CCCCCCC1)N/N=C/c1ccc([N+](=O)[O-])o1	-1	0	0	-1	-3
O=[N+]([O-])c1ccc(NC(=S)NCc2ccncc2)cc1	32*	-41*	1	-1	-15
O=C(NCc1ccco1)c1ccc2c(c1)N(Cc1ccccc1F)C(=O)c1ccccc1S2=O (stereo not drawn)	1	0	1	2	-5
CC1(C)CC(C(N)=S)CCO1 (stereo not drawn)	1	-37*	0	7	-7
CCOc1ccccc1-c1noc(CSc2nnc(-c3ccccc3)n2-c2ccc(OC)cc2)n1	2	-3	0	-2	2
CCOC(=O)Cn1c(CN2CCN(c3ccc(OC)cc3)CC2)nc2c1c(=O)[nH]c(=O)n2C	-2	4	0	2	-4
Cc1ccc(/C=C2/Sc3ccc(C(=O)N4CCN(C)CC4)cc3NC2=O)cc1	17	-82*	1	29	-24
COc1ccc(C(=O)Nc2ccc(F)cc2F)cc1OC	0	2	0	-3	-6
Cn1c(=O)c2c(ncn2CC(COCc2ccccc2)OCc2ccccc2)n(C)c1=O (stereo not drawn)	1	-55*	0	-3	-4
O=[N+]([O-])c1ccc(NC(=S)NCc2ccc(F)cc2)cc1	21	-35*	2	2	-5
COc1ccc2c(C)c(CCC(=O)NCc3ccccc3OC)c(=O)oc2c1	2	-9	-1	-1	-2
SMILES	D1 ag	D1 antag	TRHR ag	TRHR enhancer	D1 potentiator
Cc1cc(C)n(-c2nc(NCCN(C)C)c3c4c(sc3n2)CCCC4)n1	33*	7	-1	3	-4
Cc1cccc(CCNC(=O)c2nn(C)c3c2CSc2ccccc2-3)c1	0	11	0	-1	3
CCOC(=O)c1nn(-c2ccc(C)cc2)c(=O)cc1OCC(=O)Nc1cc(C)ccc1OC	5	-42*	0	10	-6
O=C(Cn1c(=O)oc2cc(S(=O)(=O)NCc3ccccc3)ccc21)N(CCO)Cc1ccccc1	1	-13	0	-5	-5
C[n+]1ccc(/C=C/c2c[nH]c3ccc(F)cc23)cc1	56*	-4	-1	9	-6
O=C(NCc1cccnc1)Nc1ccc(Cl)c(Cl)c1	13	-46*	1	-7	-6
Cc1cc([N+](=O)[O-])nn1Cc1ccc(C(=O)N/N=C/c2ccc(F)cc2)cc1	0	-4	0	-4	-4
Nc1cccnc1Oc1ccc(F)cc1	0	-1	0	3	-4
CCOC(=O)Cc1csc(NS(=O)(=O)c2cccc([N+](=O)[O-])c2)n1	2	-1	0	36*	0
COc1ccc(-c2noc(COc3ccc(Br)cc3C)n2)cc1OC	33*	2	0	28	-1
O=C(Nc1cccc(Cl)c1)OCCOc1ccccc1	8	-31*	0	-3	-5
Cc1cccc(NC(=O)CN(C)S(=O)(=O)c2ccc3c(c2)c(=O)n(C)c(=O)n3C)c1C	0	19	0	-11	1
Cc1sc2ncn(CC(=O)Nc3cccc(C(F)(F)F)c3)c(=O)c2c1S(=O)(=O)N1CCN(C)CC1	1	32	0	19	6
[O-][N+]1=c2ccc(Nc3ccccc3)cc2=NC12CCCCC2	1	-55*	1	1	-10
CNC(=O)C1CCC(Cn2c(=O)c3sccc3n(Cc3ccccc3)c2=O)CC1 (stereo not drawn)	1	-7	0	-1	-4
Cc1cc(Br)ccc1NC(=O)c1cn(C2CCCC2)c(=O)c2c1c1ccccc1n2C	0	4	0	3	1
COc1ccc(COC(=O)CCS(=O)(=O)c2ccc(C)cc2)cc1	7	-44*	-1	4	1
Cc1ccccc1OCC(=O)Nc1ccc(Cc2ccncc2)cc1	16	-44*	0	2	-3
CCOc1ccc(CN2CCN(Cc3cnc(-c4ccccc4)s3)CC2CCO)cc1 (stereo not drawn)	61*	-10	-1	1	-3
N=c1oc2cc(O)ccc2cc1C(=O)Nc1ccccn1	5	14	5	31*	3
Cc1cc2nc(-c3ccc[nH]c3=O)[nH]c2cc1C	1	-65*	0	0	-9
CCn1cc(/C=C/C(=O)Nc2c(C)nn(Cc3ccccc3)c2C)cn1	9	1	-2	35*	-2
O=S(=O)(c1ccc2c(c1)OCCO2)N1CCN(S(=O)(=O)c2ccc(F)c(F)c2F)CC1	1	9	-1	1	2

Screening data (PubChem)
